Each structure is given as a SMILES string.

This experiment has as its target T1, Aspartate--tRNA(Asp/Asn) ligase (Mycobacterium tuberculosis (strain ATCC 25618 / H37Rv)) (UniProt P9WFW3).
T1 sequence (whole entry): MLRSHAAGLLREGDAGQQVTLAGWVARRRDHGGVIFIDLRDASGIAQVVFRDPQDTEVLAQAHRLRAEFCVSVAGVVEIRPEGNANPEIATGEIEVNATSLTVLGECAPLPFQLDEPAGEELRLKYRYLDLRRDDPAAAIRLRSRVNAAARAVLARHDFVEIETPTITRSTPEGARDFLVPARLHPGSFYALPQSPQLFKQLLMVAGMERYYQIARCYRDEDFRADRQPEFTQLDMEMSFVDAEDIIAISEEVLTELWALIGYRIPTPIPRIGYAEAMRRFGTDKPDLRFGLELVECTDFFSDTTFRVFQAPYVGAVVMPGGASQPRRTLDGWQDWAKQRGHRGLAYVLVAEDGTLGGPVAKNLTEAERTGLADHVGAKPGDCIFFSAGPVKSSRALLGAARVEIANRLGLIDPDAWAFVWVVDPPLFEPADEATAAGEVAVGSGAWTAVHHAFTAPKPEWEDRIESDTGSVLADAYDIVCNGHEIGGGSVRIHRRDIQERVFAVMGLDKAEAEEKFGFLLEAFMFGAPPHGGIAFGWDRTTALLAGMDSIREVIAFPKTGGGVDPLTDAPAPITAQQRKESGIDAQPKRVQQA
Nature of the experiment: Assay for Asp RNA synthetase-1 from Mycobacterium tuberculosis. Also on record: scale not given: in the data most compounds retested in dose-response had high values. Format: functional. The note with it: 30 µM.
As for `COCCNC(=O)CCc1c(C)nn(-c2nc(C)c(C)c(=O)[nH]2)c1C`, the Percent Effect is -1.79%.

Turning to `Cc1ccc(S(=O)(=O)NC2CNC(=O)C2)cc1C` (centres undefined), the Percent Effect was -1.98%. Regarding `COc1c(C2CCCN2Cc2csc(C(C)C)n2)c(C)nn1C` (centres undefined), the Percent Effect is -1.4%. With `Cn1cnnc1C1CCN(C(=O)CCCOc2ccccc2F)CC1` the figure was 0.819%. With `O=C(NCc1ccco1)[C@@H]1CCO[C@@H]2CCN(c3ccncn3)C[C@H]21` the figure was 1.19%; with `COc1ccc(C)cc1S(=O)(=O)NCC(c1cccn1C)N(C)C` (centres undefined), -4.54%. In the case of `CN(C)CCN1CCC2(CC1)CN(c1cccnc1)C(=O)CO2`, the Percent Effect turned out to be 4.6%.

In the case of `Cc1cnn(CCC(=O)N2CCCN(c3cccnn3)CC2)c1`, the Percent Effect was -0.568%.

On to `O=C([C@H]1COC[C@H]2CN(Cc3ccco3)C[C@H]21)N1CCCO1`, for which the Percent Effect was 6.23%. Consider `Cc1cnn(CC2CN(CC(=O)Nc3sccc3C#N)CCO2)c1` (centres undefined), for which the Percent Effect is -2.83%.

As for `CC(C)Oc1cccc(C(=O)C2CCCN(C(=O)c3ncn[nH]3)C2)c1` (centres undefined), the Percent Effect worked out at 0.948%. Under `Cc1nc(CN2CCc3ncnc(C)c3CC2)cs1` stands -3.93%. With `Cn1nc2c(cc1=O)CN(Cc1coc(-c3cccs3)n1)CC2` the figure was 39.2%; with `CCOCC(O)CN1CCN(C(=O)c2cnc3n[nH]c(C)c3c2)CC1` (centres undefined), 1.04%. With `CNC(=O)N1CC[C@H]2N(C)CC[C@@]2(C(=O)Nc2ccccc2)CC1` the figure was -8.12%; with `Cc1nonc1CC(=O)N1C[C@@H]2CC[C@H](C1)N(Cc1ccccc1)C2=O`, 1.39%. Take `O=C(CSc1nncs1)N1CCN(Cc2ccc(Cl)s2)CC1`: the Percent Effect was -5.38%. With `CSc1ccccc1C(C(=O)O)N1CCN(Cc2ccccn2)CC1` (centres undefined) the figure was -1.38%. With `c1cnnc(N2CCCC(NCc3ccc(-n4ccnc4)cc3)C2)c1` (centres undefined) the figure was -2.02%.

The values above are taken from ChEMBL document CHEMBL3988442, “University of Dundee, Small-Polar-MMV Screening Library” (2021).
